The source of these data is PubChem BioAssay.

A short description of test [1]: yeast TOR pathway RPL19A-GFP modulators, primary screen, cell-based, S. cerevisiae, multiplex flow cytometry (AID 1862; in the data active = percent of DMSO control GFP below about 86%;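 note: lower values mimic rapamycin by blocking the RPL19A rise seen in DMSO cells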). The settings on record: S. cerevisiae RPL19A-GFP strain, flow cytometry fluorescence, 3 h; at 10 µM; stronger effect = lower value.
Test [2] can be described thus: modulators of MEP2-GFP levels in yeast, primary screen, S. cerevisiae, multiplex flow cytometry (AID 1867;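 active = GFP response, as percent of the DMSO control, above the screen-wide mean plus 3 SD, about 139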;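 note: median GFP channel fluorescence of barcode-gated MEP2-GFP cells measured by flow cytometry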). The settings on record: S. cerevisiae MEP2-GFP strain, 3 h, at 10 µM, stronger effect = higher value, 100% means same as DMSO wells. Background: In flow cytometry, cells or beads pass a laser one at a time.
The nature of test [3]: modulators of CIT2-GFP expression in yeast, primary screen, S. cerevisiae, GFP fusion, multiplex flow cytometry (AID 1870;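 active = percent response above a set limit, the screen-wide mean plus 3 SD, cut at about 130% in these data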;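 note: barcoded CIT2-GFP strain pooled with four other GFP strains with rapamycin as positive control; median GFP fluorescence per well over plate mean of DMSO wells so 100% = DMSO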). The settings on record: 3 h, at 10 µM, stronger effect = higher value.
A short description of test [4]: modulators of LAP4-GFP expression in yeast, primary screen, S. cerevisiae, multiplex flow cytometry (AID 1873;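 active = GFP signal, as percent of the solvent control, above the screen mean plus 3 SD, about 149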). The settings on record: 3 h, at 10 µM, stronger effect = higher value.
Test [5] is described as follows: modulators of AGP1-GFP expression in yeast TOR pathway, primary screen, cell-based, multiplex flow cytometry, S. cerevisiae (AID 1887;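 active = GFP signal above the screen-wide mean plus 3 SD, that is over about 124.5% of the solvent control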;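 note: AGP1-GFP fusion strain of S. cerevisiae within a five-strain barcoded multiplex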). The settings on record: 3 h, at 10 µM, stronger effect = higher value.
Test [6] can be described thus: inhibitors of CD8+ T cell-vesicle binding, pilot screen, LFA-1/ICAM-1 modulator project, MLPCN validation set, flow cytometry (AID 2523;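 active = response below a set limit, under 55% cells CD8-positive and vesicle-bound, and CD8 cells' 90th-percentile brightness under 279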;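 for vesicle binding response: mean PE anti-B7-1 fluorescence of CD8+ cells relative to row control; 100% = QL9-loaded vesicles with DMSO vehicle in the same plate row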). The settings on record: 2C mouse CD8+ T cells, at 7 µM, stronger effect = lower value; double positive events: measured here: CD8+/vesicle+ event percentage.
For test [7], the target named is Integrin beta-1 (Homo sapiens) + Integrin alpha-4 (Homo sapiens) (UniProt P13612+P05556). Description: inhibition of HUTS-21 binding to VLA-4, pilot screen, VLA-4 allosteric modulator project, U937 cells, HUTS-21 mAb, flow cytometry, validation set (AID 2674;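 active = inhibition above 50%, about 3 SD of the validation set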;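 note: antibody binding induced by the VLA-4 ligand LDV present at three times its Kd; 0% = LDV ligand with antibody and no compound and 100% = antibody without LDV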). The settings on record: HUTS-21 LIBS mAb binding, at 6.7 µM, stronger effect = higher value, binding induced by LDV ligand.

The nature of test [8]: superoxide lowering in aged yeast cells, pilot screen, validation compound set (AID 2706;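 active = superoxide response below 65% of plate, a cut near 3 SD across the whole screen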;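 note: yeast exposed to compound for one week at 30 degrees C before staining; 100% = mean of all compound wells on the same plate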). The settings on record: S. cerevisiae aging, superoxide DHE fluorescence; at 10 µM; stronger effect = lower value.
In test [9] the target is Beta-adrenergic receptor kinase 1 (Homo sapiens) (UniProt P25098). Description: GRK2 binders displacing RNA aptamer, biochemical, validation, human GRK2, bead flow cytometry (AID 488806). The settings on record: bead-bound GRK2, FAM-aptamer displacement, at 10 µM, stronger effect = higher value.
Test [10] addresses Beta-2 adrenergic receptor (Homo sapiens) (UniProt P07550). The test can be described thus: beta2AR agonists driving receptor internalization, pilot screen, cell-based, FAP fluorogen, flow cytometry, validation set (AID 504459;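 active = percent response above 42, roughly 3 SD of non-fluorescent test compounds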;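 note: agonist-driven loss of surface beta2AR via internalization measured by FAP dye flow cytometry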). Particulars: Am2.2-beta2AR cells, FAP surface receptor flow cytometry; at 10 µM; stronger effect = higher value.
The target of test [11] is AP-2 complex subunit beta (Homo sapiens) (UniProt P63010). Description: inhibitors of arrestin peptide binding to AP2, pilot screen, biochemical, validation set, GST-AP2 beads, flow cytometry (AID 504541;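 active = inhibition above 54%, about 3 SD of non-fluorescent compounds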;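 note: AP2 carries R879A mutation and is captured from E. coli lysate; bead-bound FITC arrestin peptide fluorescence measuring arrestin peptide binding to AP2; 0% = DMSO wells and 100% = excess unlabeled arrestin peptide control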). Particulars: FITC arrestin peptide, at 10 µM, stronger effect = higher value, AP2 beta2 appendage fragment, R879A mutant.
A short description of test [12]: yeast V-ATPase proton transport modulators, S. cerevisiae, pHLuorin, HTS validation (AID 504600; in the data active = response above about 15%;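 note: plate controls were DMSO for no effect and reference compound for full effect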). The settings on record: S. cerevisiae pHLuorin cytosolic pH, at 10 µM, stronger effect = higher value.
Test [13] has as its system anti-desmoglein-3 scFv antibody binding to human DSG3. The test can be described thus: inhibitors of anti-DSG3 scFv binding to DSG3, pilot screen, biochemical, validation compound set, bead-based, flow cytometry (AID 588368;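 active = binding below the plate cutoff, the plate median minus 3 SD, with a reading above zero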;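 note: signal is the median channel fluorescence of bead-bound GFP antibody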). The settings on record: Protein G beads, DSG3-Fc, scFv-GFP binding, at 10 µM, stronger effect = lower value.
Test [14] can be described thus: inhibitors of fungal efflux pumps CDR1, CDR2, MDR1, pilot screen, validation compound set, multiplex, phenotypic (AID 588506;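 active = efflux inhibition above 0.42, the validation set average plus 4 SD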;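 note: Nile Red retained in cells so higher fluorescence means more efflux inhibition; 0 = negative control wells and 1 = enniatin B 25 µM full block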). Particulars: S. cerevisiae pump-expressing triplex, Nile Red efflux flow cytometry; at 10 µM; stronger effect = higher value; the pumps come from Candida albicans.
In test [15] the target is ATP-binding cassette sub-family B member 6 (Homo sapiens) (UniProt Q9NP58). The test can be described thus: ABCB6 transporter inhibitors, pilot screen, K562-ABCB6 cells, flow cytometry, validation set (AID 588550;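 active = inhibition above the screen-wide mean plus 3 SD, about 51%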;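 note: 0% = DMSO wells and 100% = benzethonium chloride 70 µM positive control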). The settings on record: K562-ABCB6 porphyrin accumulation, 1 h, at 10 µM, stronger effect = higher value.
The nature of test [16]: promoters of myeloid differentiation in arrested cells, primary screen, cell-based, GFP/MAC1 double positive, flow cytometry, validation set (AID 588685;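 active = differentiation response of at least 50%, scaled between solvent and reference control, from cells with both markers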;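 note: compound exposure lasts four days before antibody staining and flow analysis; 0% = DMSO wells and 100% = 5 µM fulvestrant positive control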). Particulars: ER-HoxA9 marrow cells, stronger effect = higher value, normalized: vehicle 0, fulvestrant 100.

Inconclusive results are not listed. Calls of active or inactive are those of the source.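 Rule for the calls, unless noted: active = aptamer binding inhibition above 30%, about 3 SD of noise from non-fluorescent compounds; inactive = inhibition at or below 30%.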

ATP-binding cassette sub-family B member 6 (Homo sapiens), sequence (Q9NP58 whole entry, looked up): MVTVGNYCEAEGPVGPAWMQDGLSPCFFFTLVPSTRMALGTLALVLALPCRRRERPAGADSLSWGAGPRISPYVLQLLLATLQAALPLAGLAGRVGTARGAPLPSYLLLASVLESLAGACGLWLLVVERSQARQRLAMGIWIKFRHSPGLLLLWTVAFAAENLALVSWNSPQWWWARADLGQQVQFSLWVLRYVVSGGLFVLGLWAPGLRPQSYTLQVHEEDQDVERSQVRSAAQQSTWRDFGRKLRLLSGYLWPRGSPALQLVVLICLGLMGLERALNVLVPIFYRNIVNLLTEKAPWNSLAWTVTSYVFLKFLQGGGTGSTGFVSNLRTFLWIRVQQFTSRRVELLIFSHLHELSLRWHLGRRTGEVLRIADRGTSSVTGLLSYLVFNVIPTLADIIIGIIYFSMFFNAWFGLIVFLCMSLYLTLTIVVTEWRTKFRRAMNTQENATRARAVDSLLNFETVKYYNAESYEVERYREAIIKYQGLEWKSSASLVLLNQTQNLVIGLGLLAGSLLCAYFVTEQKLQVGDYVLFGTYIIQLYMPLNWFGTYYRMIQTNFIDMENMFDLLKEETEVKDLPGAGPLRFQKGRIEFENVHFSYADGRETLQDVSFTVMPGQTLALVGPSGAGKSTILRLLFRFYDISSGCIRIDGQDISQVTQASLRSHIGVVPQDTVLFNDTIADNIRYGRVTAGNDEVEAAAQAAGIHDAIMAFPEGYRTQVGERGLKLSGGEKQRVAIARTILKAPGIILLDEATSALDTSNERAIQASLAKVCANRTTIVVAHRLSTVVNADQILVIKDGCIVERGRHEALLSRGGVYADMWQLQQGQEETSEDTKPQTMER
Beta-adrenergic receptor kinase 1 (Homo sapiens), sequence (P25098 whole entry, looked up): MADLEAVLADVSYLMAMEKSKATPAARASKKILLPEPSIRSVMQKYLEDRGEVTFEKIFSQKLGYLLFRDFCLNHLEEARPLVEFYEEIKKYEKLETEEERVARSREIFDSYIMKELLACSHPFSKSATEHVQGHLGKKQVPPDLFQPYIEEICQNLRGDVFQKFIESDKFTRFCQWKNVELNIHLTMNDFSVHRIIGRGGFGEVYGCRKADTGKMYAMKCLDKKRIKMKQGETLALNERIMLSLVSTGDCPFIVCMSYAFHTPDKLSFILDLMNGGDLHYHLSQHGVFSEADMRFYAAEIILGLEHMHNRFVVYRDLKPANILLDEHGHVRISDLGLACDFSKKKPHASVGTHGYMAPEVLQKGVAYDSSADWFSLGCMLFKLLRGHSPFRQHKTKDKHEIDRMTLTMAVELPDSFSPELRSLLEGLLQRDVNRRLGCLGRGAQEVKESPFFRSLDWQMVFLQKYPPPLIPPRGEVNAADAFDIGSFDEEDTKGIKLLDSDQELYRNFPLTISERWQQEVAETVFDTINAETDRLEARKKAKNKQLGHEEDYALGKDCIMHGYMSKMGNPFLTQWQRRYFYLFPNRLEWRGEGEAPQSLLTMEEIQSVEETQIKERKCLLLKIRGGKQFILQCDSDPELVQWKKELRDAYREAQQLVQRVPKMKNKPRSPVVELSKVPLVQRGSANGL
Integrin beta-1 (Homo sapiens) + Integrin alpha-4 (Homo sapiens), sequence (P05556 whole entry, looked up): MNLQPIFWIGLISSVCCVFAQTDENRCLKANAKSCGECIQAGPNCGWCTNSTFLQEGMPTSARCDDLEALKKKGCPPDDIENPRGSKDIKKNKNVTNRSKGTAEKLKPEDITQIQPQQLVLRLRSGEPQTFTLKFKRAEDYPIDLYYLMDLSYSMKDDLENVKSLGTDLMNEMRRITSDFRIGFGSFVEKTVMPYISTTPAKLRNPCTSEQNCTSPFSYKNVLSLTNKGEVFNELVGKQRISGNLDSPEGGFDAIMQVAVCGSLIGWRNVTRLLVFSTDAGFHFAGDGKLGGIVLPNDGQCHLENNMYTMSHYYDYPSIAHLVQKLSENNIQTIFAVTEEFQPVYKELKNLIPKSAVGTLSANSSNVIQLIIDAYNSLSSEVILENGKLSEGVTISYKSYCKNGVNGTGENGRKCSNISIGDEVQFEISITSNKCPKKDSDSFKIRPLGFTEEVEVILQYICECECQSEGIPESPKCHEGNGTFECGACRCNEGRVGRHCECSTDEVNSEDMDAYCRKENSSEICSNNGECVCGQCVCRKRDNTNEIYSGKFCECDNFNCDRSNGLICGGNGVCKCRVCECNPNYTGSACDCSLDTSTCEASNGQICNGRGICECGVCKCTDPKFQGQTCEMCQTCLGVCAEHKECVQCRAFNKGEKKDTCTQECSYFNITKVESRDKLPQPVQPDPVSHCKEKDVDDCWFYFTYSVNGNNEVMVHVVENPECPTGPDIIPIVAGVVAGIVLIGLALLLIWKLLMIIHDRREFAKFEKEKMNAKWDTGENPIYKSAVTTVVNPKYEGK
Integrin beta-1 (Homo sapiens) + Integrin alpha-4 (Homo sapiens), sequence (P13612 whole entry, looked up): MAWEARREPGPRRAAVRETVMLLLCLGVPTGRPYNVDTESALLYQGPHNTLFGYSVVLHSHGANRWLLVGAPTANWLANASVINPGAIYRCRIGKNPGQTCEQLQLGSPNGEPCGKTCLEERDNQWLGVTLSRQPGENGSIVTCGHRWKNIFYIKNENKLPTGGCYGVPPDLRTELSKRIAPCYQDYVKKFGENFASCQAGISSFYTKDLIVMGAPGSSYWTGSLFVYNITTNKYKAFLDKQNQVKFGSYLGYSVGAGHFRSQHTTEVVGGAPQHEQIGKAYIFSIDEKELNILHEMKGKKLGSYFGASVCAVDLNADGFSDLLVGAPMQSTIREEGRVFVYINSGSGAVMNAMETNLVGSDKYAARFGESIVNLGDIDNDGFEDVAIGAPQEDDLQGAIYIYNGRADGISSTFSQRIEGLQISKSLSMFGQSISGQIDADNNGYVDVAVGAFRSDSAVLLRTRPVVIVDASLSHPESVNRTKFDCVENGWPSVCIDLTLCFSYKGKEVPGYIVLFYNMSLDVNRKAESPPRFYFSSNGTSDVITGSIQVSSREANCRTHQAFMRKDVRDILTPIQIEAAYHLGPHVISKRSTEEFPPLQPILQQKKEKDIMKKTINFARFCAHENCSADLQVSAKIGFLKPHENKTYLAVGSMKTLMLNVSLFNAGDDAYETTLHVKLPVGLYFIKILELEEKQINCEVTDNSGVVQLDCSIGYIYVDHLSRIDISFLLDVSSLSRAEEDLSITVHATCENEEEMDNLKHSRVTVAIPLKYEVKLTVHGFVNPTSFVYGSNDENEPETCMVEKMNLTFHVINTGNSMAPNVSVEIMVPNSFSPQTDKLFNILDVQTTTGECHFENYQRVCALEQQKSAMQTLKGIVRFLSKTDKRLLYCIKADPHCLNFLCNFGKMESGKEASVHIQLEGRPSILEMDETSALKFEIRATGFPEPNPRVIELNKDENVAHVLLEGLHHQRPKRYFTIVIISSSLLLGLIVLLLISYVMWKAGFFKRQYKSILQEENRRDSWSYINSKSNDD
AP-2 complex subunit beta (Homo sapiens), sequence (P63010 whole entry, looked up, the tested form may be a part, one chain of several): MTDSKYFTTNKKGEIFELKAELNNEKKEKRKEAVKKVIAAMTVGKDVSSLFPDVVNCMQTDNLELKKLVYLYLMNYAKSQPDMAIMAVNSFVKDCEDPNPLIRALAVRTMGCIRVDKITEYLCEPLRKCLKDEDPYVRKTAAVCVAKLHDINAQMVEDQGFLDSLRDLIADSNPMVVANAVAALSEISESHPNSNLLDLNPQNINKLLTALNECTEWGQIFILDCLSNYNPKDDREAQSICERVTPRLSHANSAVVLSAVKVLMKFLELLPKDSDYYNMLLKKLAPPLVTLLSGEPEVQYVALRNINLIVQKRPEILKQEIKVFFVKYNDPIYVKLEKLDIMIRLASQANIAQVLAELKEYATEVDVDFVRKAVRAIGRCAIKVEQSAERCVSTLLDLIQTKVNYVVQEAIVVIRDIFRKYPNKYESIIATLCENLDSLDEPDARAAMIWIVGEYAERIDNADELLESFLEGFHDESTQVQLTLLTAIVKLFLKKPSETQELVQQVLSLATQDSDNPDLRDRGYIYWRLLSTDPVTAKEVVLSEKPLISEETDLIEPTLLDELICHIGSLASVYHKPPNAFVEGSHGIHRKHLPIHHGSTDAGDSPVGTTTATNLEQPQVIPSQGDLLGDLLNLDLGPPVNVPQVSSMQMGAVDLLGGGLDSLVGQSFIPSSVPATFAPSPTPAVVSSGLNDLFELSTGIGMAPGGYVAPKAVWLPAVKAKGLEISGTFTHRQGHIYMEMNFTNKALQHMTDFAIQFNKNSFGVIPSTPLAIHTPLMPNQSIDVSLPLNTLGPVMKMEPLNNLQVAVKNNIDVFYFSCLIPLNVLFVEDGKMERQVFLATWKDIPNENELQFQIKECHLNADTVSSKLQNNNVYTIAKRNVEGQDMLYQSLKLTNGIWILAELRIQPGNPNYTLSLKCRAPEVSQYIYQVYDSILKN
Beta-2 adrenergic receptor (Homo sapiens), sequence (P07550 whole entry, looked up): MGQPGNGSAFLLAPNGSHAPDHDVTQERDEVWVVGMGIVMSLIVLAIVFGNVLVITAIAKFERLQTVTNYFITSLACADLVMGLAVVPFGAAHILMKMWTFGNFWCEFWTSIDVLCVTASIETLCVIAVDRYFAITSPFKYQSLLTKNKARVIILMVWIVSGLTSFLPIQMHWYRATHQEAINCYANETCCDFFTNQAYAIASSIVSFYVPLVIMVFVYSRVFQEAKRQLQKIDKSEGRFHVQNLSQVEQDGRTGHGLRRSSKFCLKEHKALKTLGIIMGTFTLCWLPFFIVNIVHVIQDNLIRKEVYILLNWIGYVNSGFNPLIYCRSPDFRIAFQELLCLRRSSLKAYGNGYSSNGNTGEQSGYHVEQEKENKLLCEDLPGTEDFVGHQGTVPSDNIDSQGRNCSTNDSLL

As to `CC(OC(=O)c1cc(=O)[nH]c2ccccc12)C(=O)c1ccccc1` (stereo not drawn), in [1], the percent of DMSO control GFP was 99.6% (inactive). In addition, the GFP response vs DMSO in test [2] is 101% (inactive); in [4] it was 107% (inactive). Further, the percent response of DMSO control in test [3] is 106% (inactive). Also, in test [5], the GFP response, % of DMSO was 105% (inactive). Moreover, the double positive events in test [6] amounted to 58.9%. Besides, the vesicle binding response in test [6] is 174% (inactive). The inhibition in [7] is -15.8% (inactive); in test [11], -9.56% (inactive); in test [15], 41% (inactive). Further, the superoxide response (% of plate) in test [8] is 96.4% (inactive). For the same molecule, in [9], the aptamer binding inhibition was -2% (inactive). Further, the response in test [10] is 1.78% (inactive); in test [12] it was 0.61% (inactive). The binding (% of control) in test [13] is 106% (inactive). For the same molecule, in test [14], the efflux inhibition (fraction of control) is -0.61 (inactive). In addition, the differentiation response in [16] was -4.57% (inactive).
`COC1CCN(Cc2cn(Cc3ccccc3)nc2-c2cc3ccccc3o2)CC1`: the percent of DMSO control GFP in test [1] is 105% (inactive). Moreover, the GFP response vs DMSO is 93% (inactive) in test [2] and 89.4% (inactive) in [4]. For the same molecule, the percent response of DMSO control in test [3] was 102% (inactive). For the same molecule, the GFP response, % of DMSO in [5] is 98.9% (inactive). Besides, in test [6], the double positive events amounted to 61.8%. Moreover, in [6], the vesicle binding response is 243% (inactive). Further, the inhibition in test [7] was 22.4% (inactive); in test [11] it was 9.94% (inactive); in test [15] it was 12% (inactive). Moreover, the superoxide response (% of plate) in [8] was 104% (inactive). Also, the aptamer binding inhibition in test [9] was 0% (inactive). Besides, the response in test [10] is 8.96% (inactive); in test [12], -0.82% (inactive). In test [13], the binding (% of control) was 105% (inactive). Further, the efflux inhibition (fraction of control) in [14] is -0.14 (inactive). Moreover, the differentiation response in [16] is -9.53% (inactive).
In the case of `CC1(C)CC(NCc2ccccc2)CCO1` (stereo not drawn), the percent of DMSO control GFP in [1] was 103% (inactive). In addition, the GFP response vs DMSO is 97.6% (inactive) in test [2] and 101% (inactive) in test [4]. Also, the percent response of DMSO control in test [3] was 96.4% (inactive). For the same molecule, the GFP response, % of DMSO in test [5] is 114% (inactive). The molecule also registered a double positive events in test [6] of 60.6%. For the same molecule, in [6], the vesicle binding response was 226% (inactive). Besides, the inhibition was 13.4% (inactive) in test [7], 60.9% (active) in test [11] and 4% (inactive) in test [15]. Further, the superoxide response (% of plate) in test [8] was 94.9% (inactive). Also, the aptamer binding inhibition in test [9] was 0% (inactive). The response in test [10] is -7.51% (inactive); in test [12], 5.23% (inactive). For the same molecule, the binding (% of control) in [13] was 101% (inactive). Further, the efflux inhibition (fraction of control) in test [14] is 0.04 (inactive). In test [16], the differentiation response is -7.94% (inactive).
As for `COc1ccc2c(CC(=O)NCC3CCC(C(=O)O)CC3)cc(=O)oc2c1` (stereo not drawn), the percent of DMSO control GFP in [1] was 101% (inactive). The GFP response vs DMSO in [2] was 103% (inactive); in [4], 101% (inactive). In addition, the percent response of DMSO control in test [3] is 105% (inactive). Also, the GFP response, % of DMSO in test [5] was 107% (inactive). This molecule also showed a double positive events in test [6] of 59.6%. The vesicle binding response in [6] was 116% (inactive). Further, the figures for the inhibition in [7], in test [11] and in test [15] were -9.13% (inactive), -1.68% (inactive) and -1% (inactive), respectively. Besides, the superoxide response (% of plate) in [8] was 111% (inactive). The aptamer binding inhibition in test [9] is -2% (inactive). The response in [10] is -4.55% (inactive); in test [12], 7.23% (inactive). The binding (% of control) in test [13] is 102% (inactive). Besides, the efflux inhibition (fraction of control) in test [14] was 0.04 (inactive). Further, the differentiation response in [16] is 4.2% (inactive).

Usually inhibition stands for the drop in the measured response relative to a control, in per cent.
